This passage reports growth inhibition results from PubChem BioAssay (NCI).

Compounds without any hit were thinned out: in the full panel of roughly 79,000, 15% have a hit. Values without a mark were called inactive. Active and inactive are the calls of the source. No stated cut-off is given here; in the data, active means growth inhibition above about 70%; inactive means the rest.

The nature of assay [1]: NCI Yeast Anticancer Drug Screen. Data for the rad50 strain (AID 155).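 Further: 0% = growth of vehicle-only cultures of the same strain.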 The following applies: S. cerevisiae rad50 strain growth inhibition, hits give high values. In short, it runs like this: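 Cells are treated with compound, grown, and their growth is then scored against vehicle-only cultures of the same repair-deficient yeast strain.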
The nature of assay [2]: NCI Yeast Anticancer Drug Screen. Data for the mec2-1 strain (AID 157). The following applies: S. cerevisiae mec2-1 strain, hits give high values. In short, it runs like this: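 Mutant yeast (mec2-1) grown with compound; growth inhibition relative to vehicle control reported.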
A short description of assay [3]: NCI Yeast Anticancer Drug Screen. Data for the sgs1 mgt1 strain (AID 161).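 Further: 0% = growth of cultures given vehicle only.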 The following applies: S. cerevisiae sgs1 mgt1 strain, hits give high values. In outline:
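Yeast cells carrying a defined DNA-repair defect were exposed to test compounds. Growth inhibition was measured relative to vehicle-treated controls.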

Assay [4] can be described thus: NCI Yeast Anticancer Drug Screen. Data for the cln2 rad14 strain (AID 165).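 Further: 0% = growth equal to vehicle treated cultures.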 The following applies: S. cerevisiae cln2 rad14 strain, hits give high values. In outline:
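Readout is yeast growth inhibition versus vehicle-treated controls, using a strain with cln2 and rad14 alterations exposed to compound.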

A short description of assay [5]: NCI Yeast Anticancer Drug Screen. Data for the bub3 strain (AID 167). The following applies: S. cerevisiae bub3 mutant strain, hits give high values. In short, it runs like this:
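Part of a panel of yeast mutants defective in DNA damage repair or cell cycle regulation. Each strain is grown with compound, and inhibition is calculated relative to solvent-treated cultures.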

A short description of assay [6]: NCI Yeast Anticancer Drug Screen. Data for the mlh1 rad18 strain (AID 175). Conditions: S. cerevisiae mlh1 rad18 strain growth inhibition, hits give high values. In outline:
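Genetically defined yeast (DNA repair-deficient) exposed to compounds; growth inhibition determined relative to vehicle.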

Where [7] appears, read: at 5.0 µM (retest, dose inferred, filed as 0.5).
Where [8] appears, read: at 50.0 µM (retest, dose inferred, filed as 5.0).

Take `Oc1ccc(-c2ccccc2)cc1Br`: the growth inhibition in assay [1] (setting [7]) is 14%; in assay [1] (setting [8]), 99% (active); in assay [1] (at 50.0 µM) it was 99.4% (active); in assay [2] (setting [7]), 3%; in assay [2] (setting [8]) it was 100% (active); in assay [2] (at 50.0 µM), 99.7% (active). For the same molecule, the growth inhibition was 1% in assay [3] (setting [7]); 99% (active) in assay [3] (setting [8]); 99.5% (active) in assay [3] (at 50.0 µM); -9% in assay [4] (setting [7]); 99% (active) in assay [4] (setting [8]); 98.5% (active) in assay [4] (at 50.0 µM). The growth inhibition was -3% in assay [5] (setting [7]); 99% (active) in assay [5] (setting [8]); 99.5% (active) in assay [5] (at 50.0 µM); 9% in assay [6] (setting [7]); 99% (active) in assay [6] (setting [8]); 99.5% (active) in assay [6] (at 50.0 µM).
`N#CC(C#N)=C(c1ccccc1)c1ccccc1`: the growth inhibition was -8% in assay [1] (setting [7]); 99% (active) in assay [1] (setting [8]); 97.4% (active) in assay [1] (at 50.0 µM); 13% in assay [2] (setting [7]); 100% (active) in assay [2] (setting [8]); 99.5% (active) in assay [2] (at 50.0 µM). Besides, the growth inhibition was 18% in assay [3] (setting [7]); 99% (active) in assay [3] (setting [8]); 99.4% (active) in assay [3] (at 50.0 µM); -33% in assay [4] (setting [7]); 99% (active) in assay [4] (setting [8]); 99.5% (active) in assay [4] (at 50.0 µM). The growth inhibition in assay [5] (setting [7]) was -6%; in assay [5] (setting [8]) it was 100% (active); in assay [5] (at 50.0 µM) it was 99.3% (active); in assay [6] (setting [7]), -4%; in assay [6] (setting [8]), 100% (active); in assay [6] (at 50.0 µM), 99.4% (active).
Turning to `CS(=O)(=O)OC1COC2C(I)COC12` (stereo not given), the growth inhibition in assay [1] (setting [7]) was -1%; in assay [1] (setting [8]), 55%; in assay [1] (at 50.0 µM), 7.85%; in assay [2] (setting [7]), 3%; in assay [2] (setting [8]) it was 58%; in assay [2] (at 50.0 µM), -11.8%. The growth inhibition was -1% in assay [3] (setting [7]); 83% (active) in assay [3] (setting [8]); 1.85% in assay [3] (at 50.0 µM); 5% in assay [4] (setting [7]); 30% in assay [4] (setting [8]); 13.7% in assay [4] (at 50.0 µM). In addition, the growth inhibition was -1% in assay [5] (setting [7]); 83% (active) in assay [5] (setting [8]); 77.3% (active) in assay [5] (at 50.0 µM); 2% in assay [6] (setting [7]); 84% (active) in assay [6] (setting [8]); 19.9% in assay [6] (at 50.0 µM).
As to `CCCCCCCCCCCCCCCCCC(=O)OCC(O)COC(=O)CCCCCCCCCCCCCCCCC`, the growth inhibition in assay [1] (setting [7]) is -2%; in assay [1] (setting [8]), -5%; in assay [1] (at 50.0 µM), -7.45%; in assay [2] (setting [7]), 1%; in assay [2] (setting [8]), -3%; in assay [2] (at 50.0 µM), 15.6%. Further, the growth inhibition in assay [3] (setting [7]) was -3%; in assay [3] (setting [8]), -21%; in assay [3] (at 50.0 µM), -8.65%; in assay [4] (setting [7]), 0%; in assay [4] (setting [8]) it was -13%; in assay [4] (at 50.0 µM), 38.4%. In addition, the growth inhibition in assay [5] (setting [7]) was 4%; in assay [5] (setting [8]), 0%; in assay [5] (at 50.0 µM) it was 45.5%; in assay [6] (setting [7]) it was 2%; in assay [6] (setting [8]), -1%; in assay [6] (at 50.0 µM), 2.55%.
With `Cc1c2cc(Cl)ccc2cc2c1ccc1ccccc12`, the growth inhibition is 12% in assay [1] (setting [7]); 5% in assay [1] (setting [8]); 96.7% (active) in assay [1] (at 50.0 µM); -7% in assay [2] (setting [7]); 6% in assay [2] (setting [8]); 98.8% (active) in assay [2] (at 50.0 µM). Further, the growth inhibition is 2% in assay [3] (setting [7]); 14% in assay [3] (setting [8]); 99.2% (active) in assay [3] (at 50.0 µM); -3% in assay [4] (setting [7]); 8% in assay [4] (setting [8]); 70.8% (active) in assay [4] (at 50.0 µM). Besides, the growth inhibition is -6% in assay [5] (setting [7]); -4% in assay [5] (setting [8]); 96.5% (active) in assay [5] (at 50.0 µM); -4% in assay [6] (setting [7]); 16% in assay [6] (setting [8]); 98.5% (active) in assay [6] (at 50.0 µM).
As for `COc1ccc(-c2cscc2N)cc1`, the growth inhibition in assay [1] (setting [7]) is -7%; in assay [1] (setting [8]) it was 72% (active); in assay [1] (at 50.0 µM), 67.5%; in assay [2] (setting [7]), -15%; in assay [2] (setting [8]), 46%; in assay [2] (at 50.0 µM) it was 87.2% (active). Moreover, the growth inhibition in assay [3] (setting [7]) was -9%; in assay [3] (setting [8]), 38%; in assay [3] (at 50.0 µM), 51.9%; in assay [4] (setting [7]) it was -6%; in assay [4] (setting [8]), 89% (active); in assay [4] (at 50.0 µM), 46.1%. The growth inhibition was -19% in assay [5] (setting [7]); 91% (active) in assay [5] (setting [8]); 92.2% (active) in assay [5] (at 50.0 µM); -1% in assay [6] (setting [7]); 56% in assay [6] (setting [8]); 89% (active) in assay [6] (at 50.0 µM).
In the case of `O=[N+]([O-])c1ccc(N/N=C/COCCO)c([N+](=O)[O-])c1`, the growth inhibition is 2% in assay [1] (setting [7]); 20% in assay [1] (setting [8]); 37.4% in assay [1] (at 50.0 µM); 9% in assay [2] (setting [7]); 11% in assay [2] (setting [8]); 11.8% in assay [2] (at 50.0 µM). For the same molecule, the growth inhibition was 0% in assay [3] (setting [7]); 62% in assay [3] (setting [8]); 23.1% in assay [3] (at 50.0 µM); 4% in assay [4] (setting [7]); 2% in assay [4] (setting [8]); -24.2% in assay [4] (at 50.0 µM). The growth inhibition was -1% in assay [5] (setting [7]); 14% in assay [5] (setting [8]); 73.6% (active) in assay [5] (at 50.0 µM); 1% in assay [6] (setting [7]); 8% in assay [6] (setting [8]); 62% in assay [6] (at 50.0 µM).
Turning to `CCOC(=O)/C(=C\c1ccc(-c2ccccc2)cc1)C(C)=O`, the growth inhibition in assay [1] (setting [7]) is 0%; in assay [1] (setting [8]) it was 93% (active); in assay [1] (at 50.0 µM), 67.1%; in assay [2] (setting [7]), -27%; in assay [2] (setting [8]), 95% (active); in assay [2] (at 50.0 µM) it was 73.5% (active). Moreover, the growth inhibition is 21% in assay [3] (setting [7]); 92% (active) in assay [3] (setting [8]); 81.2% (active) in assay [3] (at 50.0 µM); 1% in assay [4] (setting [7]); 85% (active) in assay [4] (setting [8]); 45.5% in assay [4] (at 50.0 µM). In addition, the growth inhibition in assay [5] (setting [7]) is 16%; in assay [5] (setting [8]), 96% (active); in assay [5] (at 50.0 µM), 66.9%; in assay [6] (setting [7]), -27%; in assay [6] (setting [8]), 94% (active); in assay [6] (at 50.0 µM), 76.6% (active).
`CC(=O)c1cc(-c2ccccc2)nc2ccccc12`: the growth inhibition is -5% in assay [1] (setting [7]); 38% in assay [1] (setting [8]); 89.2% (active) in assay [1] (at 50.0 µM); -29% in assay [2] (setting [7]); 84% (active) in assay [2] (setting [8]); 94.1% (active) in assay [2] (at 50.0 µM). Also, the growth inhibition in assay [3] (setting [7]) was 12%; in assay [3] (setting [8]), 80% (active); in assay [3] (at 50.0 µM) it was 98.2% (active); in assay [4] (setting [7]), -25%; in assay [4] (setting [8]), 35%; in assay [4] (at 50.0 µM), 74.5% (active). In addition, the growth inhibition in assay [5] (setting [7]) is -28%; in assay [5] (setting [8]), 87% (active); in assay [5] (at 50.0 µM), 87% (active); in assay [6] (setting [7]), 4%; in assay [6] (setting [8]), 88% (active); in assay [6] (at 50.0 µM), 97.1% (active).
`NNC(=S)NN/C=C(\C=Nc1ccccc1)[N+](=O)[O-]`: the growth inhibition is 19% in assay [1] (setting [7]); 80% (active) in assay [1] (setting [8]); 69.8% in assay [1] (at 50.0 µM); -29% in assay [2] (setting [7]); 70% (active) in assay [2] (setting [8]); 68% in assay [2] (at 50.0 µM). Moreover, the growth inhibition is 7% in assay [3] (setting [7]); 62% in assay [3] (setting [8]); 65.5% in assay [3] (at 50.0 µM); -17% in assay [4] (setting [7]); 57% in assay [4] (setting [8]); 57.5% in assay [4] (at 50.0 µM). Further, the growth inhibition in assay [5] (setting [7]) was -6%; in assay [5] (setting [8]) it was 64%; in assay [5] (at 50.0 µM), 75.1% (active); in assay [6] (setting [7]), -20%; in assay [6] (setting [8]) it was 86% (active); in assay [6] (at 50.0 µM), 68.8%.
